Calls of active or inactive are those of the source.
System: not listed separately
Experiment: S6 kinase pathway phospho-S6 level changes – cell-based, A549, cytoblot, luminescence, serum-stimulated, primary screen (AID 1158);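 note: serum-stimulated A549 lung adenocarcinoma cells; signal is phosphorylated S6 detected by cytoblot immunostaining with HRP secondary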
Details: 5 h, higher = more signal

z-score, -0.158:
[N-]=[N+]=Nc1ccccc1[C@@H]1OC(c2ccc(OCCCO)cc2)=N[C@]1(CCS(=O)(=O)c1ccccc1)C(=O)NCC(O)CO (some centres not stated)

z-score, -0.24:
O=C1C2C=CC(C(O)c3c(F)cccc3Cl)N(Nc3ccc([N+](=O)[O-])cc3)C2C(=O)N1c1ccccc1 (configuration not stated)

z-score, 0.276:
COc1ccccc1CN1C(=O)c2ccccc2[C@](Cc2ccccc2I)(C(=O)NCC(C)C)[C@@H]1c1ccc(CO)cc1

z-score, -0.11:
CC1CC/C=C\[C@H]2OC34C=CCN(c5ccc(Cl)cc5)C(=O)[C@H]3N(CCCCCCO)C(=O)[C@]4(C)C2C(=O)O1 (some centres not stated)

z-score, 0.775:
CN1C(=O)C2C(C3CC3)C=C3CN(Cc4cccc(Cl)c4)[C@@H]([C@@H](O)Cc4ccccc4)C3C2C1=O (some centres not stated)

z-score, -0.108:
COC(=O)[C@@]1(Cc2ccc(OC)cc2)[C@H]2c3cc(C(=O)N4CCCC4)n(CCn4cc([N+](=O)[O-])nc4C)c3C[C@H]2CN1C(=O)c1ccccc1

z-score, 0.581:
C=CC[C@@]1(C(=O)OC)N=C(c2ccc(OCCCO)cc2)O[C@@H]1c1ccccc1N=[N+]=[N-]

Biological target: NADPH oxidase 2 (Homo sapiens) (UniProt P04839)
Experiment: compounds shifting NOX2 Amplex Red fluorescence – cell-based, HEK293-NOX2, PMA-stimulated, NOX inhibitor project, primary screen (AID 1159); note: test concentration not given here
Details: 45 min, higher = more signal, called active from +8 up or from −8 down

NADPH oxidase 2 (Homo sapiens), sequence (P04839 whole entry, looked up): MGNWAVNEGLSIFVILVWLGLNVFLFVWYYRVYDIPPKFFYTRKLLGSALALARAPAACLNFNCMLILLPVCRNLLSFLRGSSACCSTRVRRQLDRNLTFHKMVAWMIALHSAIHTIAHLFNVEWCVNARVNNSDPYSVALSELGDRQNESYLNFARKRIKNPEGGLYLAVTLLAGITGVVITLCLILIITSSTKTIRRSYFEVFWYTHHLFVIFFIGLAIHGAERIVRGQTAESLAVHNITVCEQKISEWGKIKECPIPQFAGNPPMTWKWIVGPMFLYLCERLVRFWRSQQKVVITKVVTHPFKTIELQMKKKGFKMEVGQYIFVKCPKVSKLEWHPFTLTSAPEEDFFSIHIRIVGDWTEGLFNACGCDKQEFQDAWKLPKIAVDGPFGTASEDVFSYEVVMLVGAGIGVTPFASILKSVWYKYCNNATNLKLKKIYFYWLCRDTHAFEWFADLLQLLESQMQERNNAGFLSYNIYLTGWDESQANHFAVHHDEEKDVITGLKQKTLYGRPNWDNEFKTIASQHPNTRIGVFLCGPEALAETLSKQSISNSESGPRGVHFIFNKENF

z-score, inactive:
CCOC(=O)C1=CC[C@@H](c2ccc(OC)cc2)N(S(=O)(=O)c2ccc(C)cc2)[C@H]1c1ccc(C)cc1 0.864
CCOC(=O)C[C@H]1[C@H](OC(=O)Cc2ccc3c(c2)OCO3)[C@@H](NC(=O)c2ccc3ccccc3n2)c2cc(OCCCO)ccc2N1C(=O)Cc1ccc(OC)cc1 -1.47
CC(C)(C)N1CC=CC23O[C@@H]4C=CCOC(=O)[C@@H]4[C@H]2C(=O)N(CCO)[C@@H]3C1=O (some centres not stated) 1.09
CCOC(=O)C1=CC[C@@H](c2ccc(OC)cc2)N(S(=O)(=O)c2ccc(C)cc2)[C@H]1CC 0.0165
COc1ccc(NN2C(C(O)c3ccc(I)cc3)C=CC3C(=O)N(C4CCCCC4)C(=O)C32)cc1 (configuration not stated) 0.0194
C=CCOC(=O)[C@H]1[C@@H]2C(=O)O[C@@H](c3ccccc3)[C@@H](c3ccccc3)N2[C@@H](c2ccc(OCCOC(=O)[C@@H]3C[C@@H]4C(=O)N[C@@H](CCCC[N+](C)(C)C)C(=O)N4[C@@H]3c3ccc(O)cc3)cc2)[C@]12C(=O)Nc1ccc(I)cc12 1.66
Cc1ccc(S[C@]2(C(=O)NCc3ccccc3)CC(=O)N(Cc3ccccc3C(F)(F)F)[C@@H]2c2ccc(CO)cc2)cc1 -1.69
CC(C)=CCCC(C)=CC(O)C1C=CC2C(=O)NC(=O)C2N1Nc1ccccn1 (configuration not stated) -0.637
O=C1O[C@H](c2ccccc2)[C@H](c2ccccc2)N2[C@H]1[C@@H](C(=O)O)[C@]1(C(=O)Nc3ccc(C#CCCO)cc31)[C@H]2c1ccc(OCCO)cc1 1.43
C=CCN1C(=O)[C@@]2(O[C@@H](CCn3cc([C@H](O)c4ccccc4)nn3)[C@H]([Si](C)(C)c3ccc(OC)cc3)[C@H]2C)c2cc(N3C(=O)c4cccc5cccc3c45)ccc21 0.962
NC(=O)NCC#Cc1ccc2c(c1)[C@]1(C(=O)N2)[C@H](c2ccc(OCCO)cc2)N2[C@H](c3ccccc3)[C@H](c3ccccc3)OC(=O)[C@H]2[C@@H]1C(=O)O 1.97
CO[C@H]1O[C@H](CO)[C@@H](OC(=O)Nc2ccc3c(c2)OCO3)[C@H](OC(=O)Nc2ccccc2-c2ccccc2)[C@H]1OC(=O)Nc1ccccc1-c1ccccc1 -4.55
CC1CC/C=C\[C@H]2OC34C=CCN(c5ccc6ccccc6c5)C(=O)[C@H]3N(C(C)CO)C(=O)[C@@H]4C2C(=O)O1 (some centres not stated) 0.995
COC(=O)[C@@]1(Cc2ccc(OC)cc2)[C@H]2c3cc(C(=O)N4CCCC4)n(Cc4ccc(C(F)(F)F)nc4)c3C[C@H]2CN1C(=O)c1ccccc1 0.101
Cc1ccc(C(C)CC(O)C2C=CC3C(=O)N(C)C(=O)C3N2Nc2ccccc2)o1 (configuration not stated) -1.73
C=CC[C@@]1(C(=O)N(C)C)N=C(c2ccc(OCCCO)cc2)O[C@@H]1c1ccccc1CN=[N+]=[N-] 1.85
COC(=O)[C@@]1(Cc2ccccc2)[C@H]2c3cc(C(=O)N4CCCC4)n(Cc4ccc(OC)c(OC)c4)c3C[C@H]2CN1C(=O)c1ccccc1 0.136
N#Cc1ccc(NN2C(C(O)C3CC=CCC3)C=CC3C(=O)N(c4ccccc4)C(=O)C32)cc1 (configuration not stated) -1.21
C=C(C)[C@@H]1CC=C(C(O)C2C=CC3C(=O)N(c4ccccc4)C(=O)C3N2Nc2ccc([N+](=O)[O-])cc2)CC1 (some centres not stated) -0.962
COc1ccc([Si](C)(C)[C@H]2[C@H](CCO)O[C@@]3(C(=O)N(Cc4cccc(N(C=O)c5ccccc5)c4)c4ccccc43)[C@@H]2C)cc1 -1.31
CCCCC(O)C1C=CC2C(=O)N(c3ccccc3)C(=O)C2N1Nc1ccc([N+](=O)[O-])cc1 (configuration not stated) -1.08
COc1ccc([Si](C)(C)[C@@H]2[C@@H](CC(=O)N3CCC[C@H]3CO)O[C@]3(C(=O)N(Cc4ccc(N5CCOC5=O)cc4)c4ccccc43)[C@H]2C)cc1 2.64
CC(C)NC(=O)[C@@H]1c2ccccc2C(=O)N(Cc2ccccc2C(F)(F)F)[C@H]1c1ccc(CO)cc1 1.21
CCCCCC1=C2CNC(Cc3ccccc3)(C(=O)OC)C=C2C(C)C1=O (configuration not stated) -0.733
CN(C)c1ccc(C(O)C2C=CC3C(=O)N(Cc4ccccc4)C(=O)C3N2n2cnnc2)cc1 (configuration not stated) 0.683
O=C(NCC(O)CO)[C@@]1(CCS(=O)(=O)c2ccccc2)N=C(c2ccc(OCCCO)cc2)O[C@H]1c1ccccc1 (some centres not stated) -0.356
COCCCNC(=O)[C@@H]1c2ccccc2C(=O)N(Cc2ccc(OC(F)(F)F)cc2)[C@H]1c1ccc(CO)cc1 -0.385
Cc1ccc(F)cc1S(=O)(=O)N[C@H]1CCN(Cc2ccc(OC(C)C)cc2)C1 -1.11
CC1CC/C=C\[C@H]2OC34C=CCN(c5ccc(Cl)cc5)C(=O)[C@H]3N(CCCCCCO)C(=O)[C@]4(C)C2C(=O)O1 (some centres not stated) 1.37
O=C1C2C=CC(C(O)c3c(F)cccc3Cl)N(Nc3ccc([N+](=O)[O-])cc3)C2C(=O)N1c1ccccc1 (configuration not stated) -1.5
[N-]=[N+]=Nc1ccccc1[C@@H]1OC(c2ccc(OCCCO)cc2)=N[C@]1(CCS(=O)(=O)c1ccccc1)C(=O)NCC(O)CO (some centres not stated) -3.11
C=CC[C@@]1(C(=O)OC)N=C(c2ccc(OCCCO)cc2)O[C@@H]1c1ccccc1N=[N+]=[N-] -0.471
COC(=O)[C@@]1(Cc2ccc(OC)cc2)[C@H]2c3cc(C(=O)N4CCCC4)n(CCn4cc([N+](=O)[O-])nc4C)c3C[C@H]2CN1C(=O)c1ccccc1 0.54
CN1C(=O)C2C(C3CC3)C=C3CN(Cc4cccc(Cl)c4)[C@@H]([C@@H](O)Cc4ccccc4)C3C2C1=O (some centres not stated) -0.38
COc1ccccc1CN1C(=O)c2ccccc2[C@](Cc2ccccc2I)(C(=O)NCC(C)C)[C@@H]1c1ccc(CO)cc1 -0.943

From PubChem BioAssay
